Source: PubChem BioAssay
The source made the active and inactive calls.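 The calls were made as follows, unless noted: active = inhibition at or above 50% at 10 µM; inactive = inhibition below 50%.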

What was measured:
[1] = inhibitors of TNFa-induced NFkB p65 translocation, primary screen, imaging, HUVEC, MLSMR starter and 10KST1 sets (AID 438;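 active = inhibition above 20% together with a positive visual image hit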;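 also: compound added about 3h40 before a 20 min TNFalpha stimulation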;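 as to inhibition: signal is the nuclear over cytoplasmic p65 intensity ratio per well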); details: HUVEC TNFa-induced p65 nuclear translocation; cell count: measured here: nuclei count (cytotoxicity indicator), at 2.08 µM; inhibition: at 2 µM, stronger effect = higher value, 0% TNFa-plus-vehicle, 100% no-TNFa wells
[2] = inhibitors of mutant huntingtin aggregation, primary screen, imaging, exon1htt(103Q)mCFP cells, high-content imaging (AID 483;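 active = visual image review flags a hit and inhibition of aggregation exceeds 20%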;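 also: compound exposure lasted 3 days before fixation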;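 as to nuclei count: percent of the per-plate median nuclei count of sample wells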); details: exon1htt(103Q)mCFP cell line, aggregate imaging, at 2 µM; inhibition of aggregation: stronger effect = higher value; nuclei count: measured here: cell count, toxicity
[3] = inhibitors of E-selectin induction by TNFa, primary screen, imaging, HUVEC, immunofluorescence, MLSMR starter and 10KST1 sets (AID 487;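 active = visually confirmed hit in the image check and inhibition above 20%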;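 as to inhibition: signal is fraction of cell area covered by stained E-selectin grains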;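 as to nuclei count: 100% = median nuclei count of all wells on the same plate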); details: HUVEC TNFalpha-induced E-selectin immunofluorescence imaging, at 2 µM; inhibition: stronger effect = higher value; nuclei count: measured here: cell number, toxicity
[4] = target: Voltage-gated potassium channel subunit beta-2 (Rattus norvegicus) (UniProt P62483); assay: KvBeta enzyme negative modulators, primary screen, biochemical, NADPH fluorescence (AID 622;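 active = fluorescence slope higher than the sample average by over 3 SD, cut at about -0.22 in these data, passing the limit was not always enough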;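 also: slope of raw intensity against log time taken from 70 to 1610 s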); details: recombinant KvBeta, 4-cyanobenzaldehyde reduction, at 10 µM, stronger effect = higher value
[5] = target: Voltage-gated potassium channel subunit beta-2 (Rattus norvegicus) (UniProt P62483); assay: KvBeta positive modulators, primary screen, biochemical, NADPH fluorescence (AID 623;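 active = NADPH fluorescence slope more negative than the mean of all samples by about 3 SD, 99.7% confidence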;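 also: fluorescence intensity change per second fitted from 20 to 320 s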); details: Recombinant KvBeta, NADPH fluorescence decrease slope, 10 min; at 10 µM; stronger effect = lower value
[6] = target: Alpha-2C adrenergic receptor (Homo sapiens) (UniProt P18825); assay: modulators of alpha2C/GIRK thallium flux, primary screen, cell-based, HEK293 alpha2C/GIRK1/2 (AID 624;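 active = fluorescence slope after compound addition differing from the mean of all screened samples at 99.7% confidence, in either direction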;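 also: slope of fluorescence ratio to pre-addition baseline per second over 15 to 24 s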); details: thallium flux BTC fluorescence, at 10 µM, actives lie on both sides
[7] = inhibitors of Sendai virus-induced IRF3 signaling, primary screen, TLR/RLR signaling modifier project, cell-based, Sendai virus stimulus, luciferase, 10K MLSCN set (AID 602276); details: HEK293 RL24 IRF3 luciferase reporter, at 10 µM, stronger effect = higher value;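 also: firefly luciferase from ISG56 promoter only with Renilla not read in this screen; 0% = Sendai virus plus DMSO and 100% = medium plus DMSO without virus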
[8] = inhibitors of poly I:C-induced TLR3 signaling, primary screen, cell-based, poly I:C stimulus, luciferase, 10K MLSCN set (AID 602277;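 active = inhibition of the reporter signal at or above 50%; inactive = inhibition below 50%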); details: HEK293-TLR3 RL24 IRF3 luciferase reporter, at 10 µM, stronger effect = higher value

Alpha-2C adrenergic receptor (Homo sapiens), sequence (P18825 whole entry, looked up): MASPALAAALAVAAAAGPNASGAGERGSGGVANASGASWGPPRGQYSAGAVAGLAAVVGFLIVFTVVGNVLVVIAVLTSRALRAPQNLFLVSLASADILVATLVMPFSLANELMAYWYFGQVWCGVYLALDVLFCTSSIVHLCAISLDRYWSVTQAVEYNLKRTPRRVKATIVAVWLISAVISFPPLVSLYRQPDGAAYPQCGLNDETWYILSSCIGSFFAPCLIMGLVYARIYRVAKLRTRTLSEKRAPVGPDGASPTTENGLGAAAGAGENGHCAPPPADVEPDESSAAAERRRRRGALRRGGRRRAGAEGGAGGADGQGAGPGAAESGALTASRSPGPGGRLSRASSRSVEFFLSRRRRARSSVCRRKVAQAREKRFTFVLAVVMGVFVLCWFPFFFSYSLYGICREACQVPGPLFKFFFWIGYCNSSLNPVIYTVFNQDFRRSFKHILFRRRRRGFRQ
Voltage-gated potassium channel subunit beta-2 (Rattus norvegicus), sequence (P62483 whole entry, looked up): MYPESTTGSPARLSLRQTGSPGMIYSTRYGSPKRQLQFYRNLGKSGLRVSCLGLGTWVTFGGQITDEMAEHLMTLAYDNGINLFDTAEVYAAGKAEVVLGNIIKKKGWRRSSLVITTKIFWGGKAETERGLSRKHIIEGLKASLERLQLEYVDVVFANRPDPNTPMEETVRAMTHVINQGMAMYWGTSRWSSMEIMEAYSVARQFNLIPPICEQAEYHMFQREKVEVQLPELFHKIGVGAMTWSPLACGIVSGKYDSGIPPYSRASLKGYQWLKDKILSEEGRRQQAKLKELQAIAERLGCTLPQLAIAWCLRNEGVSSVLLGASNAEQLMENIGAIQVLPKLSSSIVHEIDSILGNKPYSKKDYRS

Structure (SMILES)	cell count [1]	inhibition [1]	inhibition of aggregation [2]	nuclei count [2] [%]	inhibition [3]	nuclei count [3] [%]	fluorescence slope [4]	NADPH fluorescence slope [5]	slope [6]	inhibition [7]	inhibition [8]
O=C1CCCc2c1nn(-c1ccccc1)[n+]2[O-]	563	7.1% (inactive)	-12.3% (inactive)	107	-32.5% (inactive)	108	-0.426 (inactive)	-2.2e-05 (inactive)	0.00571 (inactive)	2.04% (inactive)	5.41% (inactive)
COC(=O)CCCCC(=O)C1C(=O)CC(C)(C)C(C(=O)OC)C1=O (stereo not drawn)	431	-0.3% (inactive)	-13.3% (inactive)	96.5	-1.3% (inactive)	121	-0.49 (inactive)	4.5e-05 (inactive)	0.00358 (inactive)	-9.68% (inactive)	3.35% (inactive)
CCOc1ccc(NC2c3ccccc3C(=O)N2Cc2ccco2)cc1 (stereo not drawn)	695	-6.7% (inactive)	6.4% (inactive)	47.6	-23.8% (inactive)	91.8	-0.6 (inactive)	1.5e-05 (inactive)	0.00369 (inactive)	-13.3% (inactive)	-22.8% (inactive)
CN1CC(=O)N(CC(=O)NCCc2ccc(F)cc2)c2ccccc2C1=O	214	21% (inactive)	16.8% (inactive)	110	-1.2% (inactive)	90.4	-0.602 (inactive)	-2.2e-05 (inactive)	0.0102 (inactive)	10.8% (inactive)	9.93% (inactive)
COC(=O)c1ccc(Oc2nc(NC(C)C)nc(N(C)C)n2)cc1	632	28.3% (inactive)	-21.7% (inactive)	94.4	-112% (inactive)	106	-0.468 (inactive)	2.5e-05 (inactive)	0.00595 (inactive)	-2.9% (inactive)	15.7% (inactive)
CC1=C(C(=O)OC(C)C)C(C2CC=CCC2)NC(=O)N1 (stereo not drawn)	306	2% (inactive)	17.1% (inactive)	93	35.9% (inactive)	98.9	-0.322 (inactive)	1.4e-05 (inactive)	0.0059 (inactive)	0.205% (inactive)	9.1% (inactive)
C=CCc1ccccc1OCC(O)CN1CCN(Cc2ccc3c(c2)OCO3)CC1 (stereo not drawn)	321	4.5% (inactive)	-3.4% (inactive)	91.2	-2% (inactive)	91.6	-0.457 (inactive)	1.5e-05 (inactive)	0.0057 (inactive)	10.6% (inactive)	1.32% (inactive)
CSc1cccc(NC(=O)CN(C)S(=O)(=O)c2ccccc2)c1	407	4.6% (inactive)	-0.4% (inactive)	103	-183% (inactive)	111	-0.406 (inactive)	-3.2e-05 (inactive)	0.00611 (inactive)	6.98% (inactive)	-6.52% (inactive)
CCN1CCN(CCNC(=O)c2cn(C(C)c3ccccc3F)nn2)CC1 (stereo not drawn)	560	-29.6% (inactive)	-18.1% (inactive)	112	-32.9% (inactive)	110	-0.61 (inactive)	-1.9e-05 (inactive)	0.00807 (inactive)	12% (inactive)	9.63% (inactive)
CCOc1ccc(C2CC(c3ccccc3C)n3nc(N)nc3N2)cc1 (stereo not drawn)	515	5% (inactive)	30.8% (inactive)	91.1	-43.7% (inactive)	90.1	-0.586 (inactive)	1.8e-05 (inactive)	0.00699 (inactive)	10.4% (inactive)	25% (inactive)
O=C(CSc1nnc(-c2cnccn2)n1Cc1ccco1)c1ccc(Cl)cc1	287	16.6% (inactive)	-32.9% (inactive)	95.7	-8.9% (inactive)	124	-0.473 (inactive)	4.5e-06 (inactive)	0.00285 (inactive)	8.56% (inactive)	22.1% (inactive)
CCC(=O)N/C(N)=N/c1nc(C)c2cc(OC)ccc2n1	730	10.7% (inactive)	-24.4% (inactive)	95.9	9.1% (inactive)	92.1	-0.378 (inactive)	-1.1e-05 (inactive)	0.00511 (inactive)	-62.4% (inactive)	-122% (inactive)
O=c1[nH]c(Nc2ccccc2)cc2ccccc12	526	-14.6% (inactive)	-7.1% (inactive)	101	-33.7% (inactive)	96.7	-0.132 (inactive)	1.3e-05 (inactive)	0.00342 (inactive)	7.19% (inactive)	7.53% (inactive)
COc1ccc2cc(CN(Cc3ccco3)C(c3nnnn3C3CCCCC3)C(C)C)c(=O)[nH]c2c1 (stereo not drawn)	325	1.6% (inactive)	2.5% (inactive)	119	-147% (inactive)	125	-0.451 (inactive)	5.5e-07 (inactive)	0.00859 (inactive)	11.1% (inactive)	-3.61% (inactive)
CCC(C)NC(=O)CS(=O)(=O)Cc1nc(-c2cccc(OC)c2)oc1C (stereo not drawn)	638	-1.3% (inactive)	-7.7% (inactive)	99.2	-44.8% (inactive)	107	-0.523 (inactive)	2.7e-05 (inactive)	0.00702 (inactive)	9.35% (inactive)	4.33% (inactive)
CCOc1ccc(N(CC(=O)NC2CCCC2)S(=O)(=O)c2c(C)[nH]c(=O)[nH]c2=O)cc1	552	14% (inactive)	15.7% (inactive)	107	-159% (inactive)	132	-0.518 (inactive)	-5.9e-05 (inactive)	0.00723 (inactive)	4.96% (inactive)	15.6% (inactive)
O=S1(=O)C=C(Sc2nnc(-c3ccccc3)o2)c2ccccc21	237	7.4% (inactive)	0.8% (inactive)	93.4	-55.3% (inactive)	109	-0.479 (inactive)	-5.2e-05 (inactive)	0.00503 (inactive)	12.3% (inactive)	66.1% (active)
O=S(=O)(c1cccc(S(=O)(=O)N2CCC(N3CCCCC3)CC2)c1)N1CCOCC1	725	-4.8% (inactive)	-6.3% (inactive)	123	-3.7% (inactive)	106	-0.469 (inactive)	-1.3e-06 (inactive)	0.00684 (inactive)	7.24% (inactive)	28.4% (inactive)
O=C(Nc1ccc2c(c1)OCO2)c1cccc(Cl)c1	407	1.4% (inactive)	-14.3% (inactive)	107	-22.5% (inactive)	114	-0.398 (inactive)	-4.1e-06 (inactive)	0.0047 (inactive)	-28.3% (inactive)	-70.9% (inactive)
O=C(O)CCC1(C(=O)O)OCCc2ccccc21 (stereo not drawn)	470	2.9% (inactive)	-4.2% (inactive)	99.2	-99.4% (inactive)	118	-0.599 (inactive)	-3.7e-05 (inactive)	0.00588 (inactive)	8.34% (inactive)	17.4% (inactive)
COC(=O)C1=C(N)Oc2cc(C)n(Cc3ccncc3)c(=O)c2C1c1cccnc1 (stereo not drawn)	594	-13.5% (inactive)	0% (inactive)	87.4	10.9% (inactive)	104	-0.479 (inactive)	-7e-05 (inactive)	0.00483 (inactive)	12.8% (inactive)	14.1% (inactive)
CCN(CC)c1nc2cc(OC)ccc2cc1C#N	386	-7.8% (inactive)	8.6% (inactive)	101	-50.8% (inactive)	114	-0.584 (inactive)	-6.9e-06 (inactive)	0.00563 (inactive)	12.7% (inactive)	41% (inactive)
CCN1CCN(Cc2ccc(NC(=O)Nc3ccccc3)cc2)CC1	552	-7.5% (inactive)	-20.2% (inactive)	56.6	-49.1% (inactive)	102	-0.605 (inactive)	-1.7e-05 (inactive)	0.00679 (inactive)	10.6% (inactive)	-14.4% (inactive)
CN(C)c1cccc(NC(=O)CCc2ccccc2)c1	503	-5.1% (inactive)	-5.3% (inactive)	106	-7.2% (inactive)	95.9	-0.594 (inactive)	9.8e-06 (inactive)	0.00703 (inactive)	-9.67% (inactive)	-5.4% (inactive)
COc1ccc(S(=O)(=O)N(C)CC(=O)N2CCCCC2)cc1Cl	173	-15.7% (inactive)	4.2% (inactive)	94.8	-2.3% (inactive)	87	-0.492 (inactive)	-2.5e-05 (inactive)	0.00667 (inactive)	13.8% (inactive)	15% (inactive)
CCOc1ccccc1N(CC(=O)N1CCCCCC1)S(C)(=O)=O	358	-10% (inactive)	-1.2% (inactive)	117	-83.5% (inactive)	117	-0.447 (inactive)	-1.3e-05 (inactive)	0.00598 (inactive)	9.48% (inactive)	19.4% (inactive)
CCSc1nc2ccccc2n1CCC(=O)O	615	-62.2% (inactive)	1.9% (inactive)	85.7	-96.2% (inactive)	111	-0.49 (inactive)	-0.000157 (inactive)	0.00453 (inactive)	10.2% (inactive)	18.3% (inactive)
COc1cccc(NC(=O)c2nnn(Cc3ccc(Br)cc3F)c2N)c1	674	-2.8% (inactive)	28.1% (inactive)	109	-61.5% (inactive)	108	-0.484 (inactive)	-4e-05 (inactive)	0.00669 (inactive)	16.4% (inactive)	9.8% (inactive)
